The source made the active and inactive calls.
How the values were obtained:
[1] = E. coli DRC41 culture turbidity changes, primary screen, E. coli filamentation inducer project, strain DRC41, OD650, 48 h (AID 1152);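 further: E. coli MC1000 strain DRC41 lacking acrAB efflux pump and sulA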; conditions: E. coli DRC41 (acrAB sulA), higher = more signal, called active from +8 up or from −8 down
[2] = small-molecule binders of probe aLefty1, primary screen, biochemical, small-molecule microarray, 635/667 nm fluorescence (AID 1153); conditions: higher = more signal;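 further: score merges spot fluorescence with signal-to-noise ratio from the scanned slide images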
[3] = PSAC antagonists in infected red cells, primary screen, cell-based, P. falciparum Indochina, OD700, 1 h (AID 1154); conditions: P. falciparum Indochina infected RBC osmotic lysis, higher = more signal, called active from +8 up or from −8 down
[4] = PSAC antagonists in infected red cells, primary screen, cell-based, P. falciparum Indochina, OD700, 2 h (AID 1155);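 further: lysis reports solute entry through the parasite surface anion channel PSAC; channel blockers reduce lysis of infected cells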; conditions: P. falciparum Indochina infected erythrocytes, osmotic lysis OD700; higher = more signal, called active from +8 up or from −8 down
[5] = osmotic lysis modulators in infected erythrocytes, primary screen, PSAC antagonist project, cell-based, P. falciparum Indochina, OD700, 3 h (AID 1156); conditions: higher = more signal, called active from +8 up or from −8 down
[6] = PSAC antagonists in infected red cells, primary screen, cell-based, P. falciparum Indochina, OD700, 18 h (AID 1157); conditions: P. falciparum Indochina infected erythrocytes, osmotic lysis OD700, 18 h; higher = more signal, called active from +8 up or from −8 down
[7] = modulators of S6 phosphorylation in cells, primary screen, cell-based, A549, cytoblot, luminescence, serum-stimulated (AID 1158); conditions: A549 phospho-S6 cytoblot, 5 h, higher = more signal;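 further: serum-stimulated A549 lung adenocarcinoma cells; signal is phosphorylated S6 detected by cytoblot immunostaining with HRP secondary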
[8] = target: NADPH oxidase 2 (Homo sapiens) (UniProt P04839); assay: NOX2-dependent H2O2 signal modulators, primary screen, NOX inhibitor project, cell-based, HEK293-NOX2, PMA-stimulated, Amplex Red fluorescence (AID 1159); conditions: 45 min, higher = more signal, called active from +8 up or from −8 down; further: test concentration not given here
NADPH oxidase 2 (Homo sapiens), sequence (P04839 whole entry, looked up): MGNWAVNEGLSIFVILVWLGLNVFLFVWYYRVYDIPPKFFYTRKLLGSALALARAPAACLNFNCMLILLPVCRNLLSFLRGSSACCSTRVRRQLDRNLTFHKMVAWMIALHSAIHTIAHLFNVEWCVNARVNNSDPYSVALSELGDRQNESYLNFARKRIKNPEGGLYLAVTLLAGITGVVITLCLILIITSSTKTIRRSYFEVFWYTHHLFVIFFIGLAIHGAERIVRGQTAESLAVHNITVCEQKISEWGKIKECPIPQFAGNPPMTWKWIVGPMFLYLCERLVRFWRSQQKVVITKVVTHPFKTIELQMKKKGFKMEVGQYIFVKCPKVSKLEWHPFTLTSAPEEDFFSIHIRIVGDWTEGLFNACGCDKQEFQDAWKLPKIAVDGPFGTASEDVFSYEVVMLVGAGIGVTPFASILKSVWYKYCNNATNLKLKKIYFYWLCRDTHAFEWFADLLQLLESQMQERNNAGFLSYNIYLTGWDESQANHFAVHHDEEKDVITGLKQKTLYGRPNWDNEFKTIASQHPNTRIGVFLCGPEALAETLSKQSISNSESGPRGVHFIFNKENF

[9] = target: NADPH oxidase 4 (Homo sapiens) (UniProt Q9NPH5); assay: NOX4-dependent H2O2 signal modulators, primary screen, NOX inhibitor project, cell-based, HEK293-NOX4, tetracycline-induced, Amplex Red fluorescence (AID 1160); conditions: 45 min, higher = more signal, called active from +8 up or from −8 down
NADPH oxidase 4 (Homo sapiens), sequence (Q9NPH5 whole entry, looked up): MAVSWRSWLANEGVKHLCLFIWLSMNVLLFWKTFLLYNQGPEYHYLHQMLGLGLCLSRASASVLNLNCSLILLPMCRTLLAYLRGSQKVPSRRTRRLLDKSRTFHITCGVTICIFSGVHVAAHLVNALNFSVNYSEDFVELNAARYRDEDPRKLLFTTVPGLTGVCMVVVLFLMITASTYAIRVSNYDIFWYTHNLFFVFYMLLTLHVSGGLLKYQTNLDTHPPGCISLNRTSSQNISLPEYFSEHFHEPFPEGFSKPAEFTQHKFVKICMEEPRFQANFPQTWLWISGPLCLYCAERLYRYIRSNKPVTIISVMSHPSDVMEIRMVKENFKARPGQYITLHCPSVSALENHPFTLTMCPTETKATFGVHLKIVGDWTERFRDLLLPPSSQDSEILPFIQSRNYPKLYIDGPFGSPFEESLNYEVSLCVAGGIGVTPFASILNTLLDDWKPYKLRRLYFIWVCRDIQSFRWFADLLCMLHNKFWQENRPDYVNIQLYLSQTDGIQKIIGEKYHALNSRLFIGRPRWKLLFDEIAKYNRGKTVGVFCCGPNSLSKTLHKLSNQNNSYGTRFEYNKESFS

[10] = target: NADPH oxidase 5 (Homo sapiens) (UniProt Q96PH1); assay: NOX5-dependent H2O2 signal modulators, primary screen, NOX inhibitor project, cell-based, HEK293-NOX5, Amplex Red fluorescence (AID 1161); conditions: HEK293-NOX5, ionomycin, 45 min, higher = more signal
NADPH oxidase 5 (Homo sapiens), sequence (Q96PH1 whole entry, looked up): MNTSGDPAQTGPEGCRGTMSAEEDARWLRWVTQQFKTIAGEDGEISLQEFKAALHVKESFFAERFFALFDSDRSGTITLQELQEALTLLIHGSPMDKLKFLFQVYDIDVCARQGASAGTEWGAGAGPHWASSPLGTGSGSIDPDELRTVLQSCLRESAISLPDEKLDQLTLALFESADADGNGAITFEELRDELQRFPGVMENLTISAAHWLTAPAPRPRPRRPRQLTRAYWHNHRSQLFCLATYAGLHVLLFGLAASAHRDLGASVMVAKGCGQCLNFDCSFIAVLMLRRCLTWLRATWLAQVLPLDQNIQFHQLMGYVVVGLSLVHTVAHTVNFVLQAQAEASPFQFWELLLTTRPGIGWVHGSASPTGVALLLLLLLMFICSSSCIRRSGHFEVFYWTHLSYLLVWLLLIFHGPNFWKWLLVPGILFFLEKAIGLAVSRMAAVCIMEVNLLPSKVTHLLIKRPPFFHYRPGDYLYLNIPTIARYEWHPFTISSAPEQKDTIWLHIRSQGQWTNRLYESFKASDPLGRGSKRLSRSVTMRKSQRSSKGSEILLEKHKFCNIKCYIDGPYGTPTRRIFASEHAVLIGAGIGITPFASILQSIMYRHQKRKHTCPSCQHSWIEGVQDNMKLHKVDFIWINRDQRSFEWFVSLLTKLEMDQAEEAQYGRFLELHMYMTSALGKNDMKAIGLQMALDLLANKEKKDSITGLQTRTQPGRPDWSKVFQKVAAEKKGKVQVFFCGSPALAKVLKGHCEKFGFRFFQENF

[11] = A549 cell viability effects, profiling panel, calcein-AM fluorescence, 48 h, basal (AID 1162); conditions: higher = more signal; further: test concentration not given here
[12] = adipocyte viability effects, profiling panel, cell-based, 3T3-L1 adipocytes, calcein-AM fluorescence, 48 h, basal (AID 1163); conditions: 3T3-L1 adipocytes viability, higher = more signal; further: test concentration not given here
[13] = HepG2 cell viability effects, profiling panel, calcein-AM fluorescence, 48 h, basal (AID 1164); conditions: higher = more signal; further: test concentration not given here
[14] = MM1S cell viability effects, profiling panel, calcein-AM fluorescence, 48 h, basal (AID 1165); conditions: higher = more signal;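 further: viability of MM1S multiple myeloma cells under basal unstimulated conditions; test concentration not given here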
[15] = basal RPMI8226 viability, no added stimulus, profiling panel, cell-based, calcein-AM fluorescence, 48 h, PK04 Diversity Set (AID 1166); conditions: RPMI8226 myeloma viability, higher = more signal;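 further: cells grown under basal conditions without added stimulus; test concentration not given here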
[16] = basal HepG2 mitochondrial membrane potential changes, profiling panel, cell-based, JC-1 fluorescence, 24 h, 100 nL compound (AID 1167); conditions: higher = more signal; further: test concentration not given here
[17] = basal 3T3-L1 adipocyte mitochondrial potential changes, profiling panel, cell-based, JC-1 fluorescence, 3T3-L1 adipocytes, 24 h, 100 nL compound (AID 1168); conditions: JC-1 mitochondrial fluorescence, higher = more signal, called active from +8 up or from −8 down; further: test concentration not given here
[18] = basal RPMI8226 mitochondrial membrane potential changes, profiling panel, cell-based, JC-1 fluorescence, 24 h, 100 nL compound (AID 1169); conditions: RPMI8226 myeloma, JC-1 mitochondrial potential fluorescence, higher = more signal; further: test concentration not given here
[19] = basal MM1S mitochondrial membrane potential changes, profiling panel, cell-based, JC-1 fluorescence, 24 h, 100 nL compound (AID 1170); conditions: higher = more signal; further: test concentration not given here
[20] = A549 lung cancer cell viability effects, profiling panel, resazurin fluorescence, 24 h, PK04 Diversity Set (AID 1171); conditions: higher = more signal, called active from +8 up or from −8 down; further: test concentration not given here

Row | SMILES | z-score [1] | composite z-score [2] | z-score [3] | z-score [4] | z-score [5] | z-score [6] | z-score [7] | z-score [8] | z-score [9] | z-score [10] | z-score [11] | z-score [12] | z-score [13] | z-score [14] | z-score [15] | z-score [16] | z-score [17] | z-score [18] | z-score [19] | z-score [20]
1 | CN1C(=O)C2C(C1=O)C1C=C(c3ccc(CO)cc3)C2C(c2cccs2)N1Cc1cccc(OC(F)(F)F)c1 (stereo not given) | -0.652 (inactive) | 0.0999 | 17.4 (active) | 3.33 (inactive) | 1.81 (inactive) | 1.43 (inactive) | 0.624 | -2.71 (inactive) | -1.35 (inactive) | -2.6 | 0.567 | 1.25 | -0.617 | -0.314 | -2.96 | -1.71 | -1.12 (inactive) | -0.722 | -0.556 | -0.665 (inactive)
2 | C=CCC(OC(C)=O)[C@@H]1[C@@H](N(Cc2cc3ccccc3o2)C(=O)Cc2ccc(F)cc2)c2cc(OCCCO)ccc2N1C(=O)c1ccc2ccccc2n1 (stereo not given in full) | -0.548 (inactive) | -0.0984 | 1.05 (inactive) | 0.213 (inactive) | -0.627 (inactive) | -0.0096 (inactive) | -0.53 | 0.259 (inactive) | 0.642 (inactive) | 1.28 | -0.153 | 1.2 | 1.09 | 0.466 | -0.553 | 1.72 | -0.528 (inactive) | -0.131 | 0.288 | 0.642 (inactive)
3 | [N-]=[N+]=NCc1ccccc1C[C@]1(C(=O)NCC(O)CO)N=C(c2ccc(OCCCO)cc2)O[C@H]1c1ccccc1CN=[N+]=[N-] (stereo not given in full) | -0.0074 (inactive) | 0.865 | 19.3 (active) | 2.49 (inactive) | 1.81 (inactive) | -0.481 (inactive) | 1.67 | -1.97 (inactive) | -2.19 (inactive) | -1.41 | -0.905 | 1.01 | -0.426 | -2.3 | -2.6 | 0.136 | -0.323 (inactive) | -1.02 | -0.555 | -0.402 (inactive)
4 | C=CC[C@@]1(C(=O)O)N=C(c2ccc(OCCCO)cc2)O[C@@H]1c1ccccc1 | 0.938 (inactive) | -0.146 | 11.5 (active) | 0.526 (inactive) | 0.208 (inactive) | 0.568 (inactive) | 0.0003 | 0.0822 (inactive) | 1.25 (inactive) | 0.448 | 0.819 | -0.563 | 1.59 | 0.576 | -0.252 | 0.89 | 0.995 (inactive) | -0.462 | -0.341 | 0.353 (inactive)
5 | COCC(=C=CC[C@H](O)c1cccc(OCCO)c1)C[C@H](O)c1ccccn1 | 0.941 (inactive) | -0.198 | 8.86 (active) | 1.16 (inactive) | 1.49 (inactive) | 0.674 (inactive) | 0.789 | -0.142 (inactive) | 0.154 (inactive) | -0.772 | 1.39 | 0.101 | 1.25 | 0.0467 | 0.461 | 0.843 | 1.49 (inactive) | 0.237 | -0.664 | 1.22 (inactive)
6 | O=c1cccc(-c2cccc(Cl)c2)o1 | 0.457 (inactive) | -0.0057 | 25.8 (active) | 10.2 (active) | -0.51 (inactive) | 1.27 (inactive) | -0.717 | -0.16 (inactive) | -1.92 (inactive) | -0.541 | -1.09 | -0.164 | -0.0227 | -0.345 | -0.895 | -0.687 | 0.308 (inactive) | 0.86 | -0.024 | 0.0053 (inactive)
7 | CN(C)CCCNC(=O)[C@@]1(C)c2ccccc2C(=O)N(Cc2cc(C(F)(F)F)cc(C(F)(F)F)c2)[C@H]1c1ccc(CO)cc1 | -1.2 (inactive) | -0.147 | 2.37 (inactive) | -0.0111 (inactive) | 2.17 (inactive) | 0.327 (inactive) | 0.16 | 0.0342 (inactive) | -1.35 (inactive) | -2.64 | -0.434 | 0.157 | 0.221 | -0.309 | -2.36 | 1.31 | -0.36 (inactive) | -0.0152 | -0.279 | -0.832 (inactive)
8 | COc1cc2c(cc1O)C(C)N(Cc1cc3c(cc1Br)OCO3)CC2 (stereo not given) | 1.2 (inactive) | -0.0196 | 2.87 (inactive) | 0.551 (inactive) | 0.117 (inactive) | 0.401 (inactive) | 0.36 | -3.74 (inactive) | -2.96 (inactive) | -2.91 | -0.279 | 0.453 | -0.346 | -0.981 | -0.308 | -0.378 | 0.168 (inactive) | -0.481 | 0.71 | -0.807 (inactive)
9 | CO[C@H]1O[C@H](CO)[C@@H](OC(=O)Nc2ccc(Oc3ccccc3)cc2)[C@H](OC(=O)Nc2ccccc2-c2ccccc2)[C@@H]1OC(=O)Nc1ccccc1-c1ccccc1 | 0.963 (inactive) | 0.361 | 0.484 (inactive) | 1.04 (inactive) | 0.228 (inactive) | 0.766 (inactive) | 0.322 | 2.06 (inactive) | 0.707 (inactive) | 0.356 | -0.0685 | 0.0358 | -0.61 | -0.443 | -0.612 | 0.319 | 2.46 (inactive) | -1.13 | 0.267 | -0.41 (inactive)
10 | O=C1O[C@@H](c2ccccc2)[C@@H](c2ccccc2)N2[C@@H](c3ccc(O)cc3)[C@]3(C(=O)Nc4ccc(C#CC5=CCCCC5)cc43)[C@@H](C(=O)N3CCN(c4ncccn4)CC3)[C@H]12 | 1.29 (inactive) | 0.257 | 0.445 (inactive) | 0.35 (inactive) | -4.76 (inactive) | 0.614 (inactive) | 0.401 | 0.532 (inactive) | 0.278 (inactive) | 0.904 | -1.9 | 0.0112 | -1.25 | -1.2 | -2.78 | -0.703 | 0.701 (inactive) | -0.588 | -0.877 | 0.785 (inactive)
11 | C=CCNC(=O)[C@@H]1[C@H]2C(=O)O[C@H](c3ccccc3)[C@H](c3ccccc3)N2[C@H](c2ccc(OCCO)cc2)[C@@]12C(=O)N(C(=O)OCCOC)c1ccc(C#CC3=CCCCC3)cc12 | -0.892 (inactive) | 0.173 | 6.2 (inactive) | 2.12 (inactive) | 0.669 (inactive) | 1.46 (inactive) | 0.0846 | 1.13 (inactive) | -0.0729 (inactive) | 1.69 | -0.549 | -0.354 | 0.0468 | -1.45 | -1.59 | -0.893 | -0.0381 (inactive) | -0.814 | -1.57 | -1.01 (inactive)
12 | COCCCNC(=O)[C@@H]1c2ccccc2C(=O)N(Cc2ccccc2C(F)(F)F)[C@H]1c1ccc(CO)cc1 | 0.938 (inactive) | -0.198 | 1.14 (inactive) | 0.165 (inactive) | 0.0034 (inactive) | -0.0633 (inactive) | 0.0987 | -0.214 (inactive) | 0.732 (inactive) | 0.498 | 2.1 | 1.29 | 1 | 0.7 | 0.237 | 2.55 | -0.0216 (inactive) | -0.213 | 0.872 | 1.8 (inactive)
13 | C=C[C@@H](C)[C@H](OC(=O)Nc1ccc(SC)cc1)c1ccc(OCCO)cc1 | -0.605 (inactive) | -0.33 | 27.9 (active) | 12 (active) | 3.4 (inactive) | 1.75 (inactive) | 2.17 | -0.329 (inactive) | -0.14 (inactive) | -0.18 | -0.848 | 0.54 | 0.0237 | 0.191 | 0.794 | -0.692 | 0.396 (inactive) | 0.917 | -1.13 | -0.0363 (inactive)

Reference: PubChem BioAssay
